Assay results reported in PubChem BioAssay AID1159580 (chemical genetic matrix, 2015).
The campaign covered roughly 5,500 compounds. About 2,000 (36%) were called active. About 18% were inconclusive and are not listed. No stated cut-off is given here; in the data, active means normalized growth mostly below about 0.91 (no sharp cut-off); inconclusive means no clear call, values can overlap the other calls; inactive means mostly above about 0.92. The list shows a part of the results.

Test: chemical genetic growth profiling, strain panel (AID 1159580);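 further: tested at 20 µM; growth read once vehicle control cultures reached saturation at 30 °C; 1 = growth at the plate median or of vehicle wells; lower values mean less growth of the strain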
Conditions: S. cerevisiae deletion strains, growth OD

Measured: normalized growth

O=[N+]([O-])/C=C/c1ccc(F)cc1
active: locus YAR019C, strain CDC15, active compounds read low 0.0937 | locus YBL105C, strain PKC1, active compounds read low 0.0926 | locus YBR135W, strain CKS1, active compounds read low 0.0816 | locus YBR136W, strain MEC1, active compounds read low 0.0978 | locus YBR160W, strain CDC28, active compounds read low 0.091 | locus YDL017W, strain CDC7, active compounds read low 0.0902 | locus YDL028C, strain MPS1, active compounds read low 0.0982 | locus YDL101C, strain DUN1, active compounds read low 0.107 | locus YDL108W, strain KIN28, active compounds read low 0.102 | locus YDL132W, strain cdc53, active compounds read low 0.0889 | locus YDL214C, strain PRR2, active compounds read low 0.091 | locus YDR052C, strain DBF4, active compounds read low 0.0848 | locus YDR054C, strain cdc34, active compounds read low 0.0951 | locus YDR226W, strain ADK1, active compounds read low 0.0885 | locus YDR477W, strain SNF1, active compounds read low 0.1 | locus YER123W, strain YCK3, active compounds read low 0.102 | locus YER133W, strain GLC7, active compounds read low 0.0933 | locus YFL009W, strain cdc4, active compounds read low 0.0899 | locus YFL029C, strain CAK1, active compounds read low 0.0948 | locus YFR003C, strain YPI1, active compounds read low 0.0906 | locus YFR019W, strain FAB1, active compounds read low 0.0982 | locus YFR028C, strain CDC14, active compounds read low 0.0877 | locus YGR040W, strain KSS1, active compounds read low 0.104 | locus YGR052W, strain FMP48, active compounds read low 0.113 | locus YGR092W, strain DBF2, active compounds read low 0.0999 | locus YHR030C, strain SLT2, active compounds read low 0.111 | locus YHR079C, strain IRE1, active compounds read low 0.117 | locus YHR082C, strain KSP1, active compounds read low 0.121 | locus YHR205W, strain SCH9, active compounds read low 0.00904 | locus YIL147C, strain SLN1, active compounds read low 0.0998 | locus YJL095W, strain BCK1, active compounds read low 0.109 | locus YJL128C, strain PBS2, active compounds read low 0.0952 | locus YJL157C, strain FAR1, active compounds read low 0.0885 | locus YJR016C, strain ILV3, active compounds read low 0.0868 | locus YJR066W, strain TOR1 (second series), active compounds read low 0.0953 | locus YJR066W, strain TOR1, active compounds read low 0.114 | locus YKL048C, strain ELM1, active compounds read low 0.113 | locus YKL067W, strain YNK1, active compounds read low 0.087 | locus YKL101W, strain HSL1, active compounds read low 0.0964 | locus YKL193C, strain SDS22, active compounds read low 0.0853 | locus YKL203C, strain TOR2, active compounds read low 0.107 | locus YLR113W, strain HOG1, active compounds read low 0.129 | locus YLR133W, strain CKI1, active compounds read low 0.099 | locus YLR403W, strain SFP1, active compounds read low -0.000358 | locus YML070W, strain DAK1, active compounds read low 0.0913 | locus YMR001C, strain CDC5, active compounds read low 0.0877 | locus YMR205C, strain PFK2 (second series), active compounds read low 0.0893 | locus YMR277W, strain FCP1, active compounds read low 0.0903 | locus YNL006W, strain LST8, active compounds read low 0.0904 | locus YNL020C, strain ARK1, active compounds read low 0.102 | locus YNL161W, strain CBK1, active compounds read low 0.0853 | locus YNL183C, strain NPR1, active compounds read low 0.124 | locus YNL207W, strain RIO2, active compounds read low 0.091 | locus YNL222W, strain SSU72, active compounds read low 0.0861 | locus YNL307C, strain MCK1 (second series), active compounds read low 0.11 | locus YOL078W, strain AVO1, active compounds read low 0.0833 | locus YOL136C, strain PFK27, active compounds read low 0.0966 | locus YOR061W, strain CKA2, active compounds read low 0.0873 | locus YOR119C, strain RIO1, active compounds read low 0.112 | locus YOR231W, strain MKK1, active compounds read low 0.106 | locus YOR329C, strain SCD5, active compounds read low 0.0906 | locus YPL031C, strain PHO85, active compounds read low 0.0996 | locus YPL153C, strain RAD53, active compounds read low 0.101 | locus YPL204W, strain HRR25, active compounds read low 0.102 | locus YPL209C, strain IPL1, active compounds read low 0.0882 | locus YPL256C, strain CLN2, active compounds read low 0.135 | locus YPR025C, strain CCL1, active compounds read low 0.0876 | locus YPR106W, strain ISR1, active compounds read low 0.0871 | locus YPR111W, strain DBF20, active compounds read low 0.0892 | strain NNK1, active compounds read low 0.096 | strain TSCII, active compounds read low 0.0924
